Assay results published in PubChem BioAssay AID504941 (Broad Institute, 2011).
About 170 (14%) of roughly 1,200 compounds were called active. No rule for the calls is given here. These entries were drawn from the full list. Results with a measured potency or affinity are listed apart.

Assay: twin-arginine translocation blockade, bacterial reporter – cherry-pick, set 2, plate reader, dose response (AID 504941)
Conditions: E. coli Tat transport reporter; series mostly up to 38 µM

For CN(CC(=O)NCCN1CCOCC1)S(=O)(=O)c1ccc(Cl)cc1, which outcome is on record?
The outcome was “inactive”.

With COc1ccc(OC)c(NC(=O)NCc2cccnc2)c1 as the molecule, how does the outcome read?
Its outcome is “inactive”.

With Cc1cc(=O)[nH]c(Sc2c(-c3ccccc3)c3ccccc3[nH]c2=O)n1 as the molecule, how does the outcome read?
The outcome was “inactive”.

Which outcome does the source give for CN1CCN(c2cc3c(cc2F)c(=O)c(C(=O)O)cn3CCF)CC1 here?
Its outcome is “inactive”.

Which outcome does the source give for Cc1ccc(S(=O)(=O)N2CCC(C(=O)Nc3nnc(C)s3)CC2)cc1 here?
Its outcome is “inactive”.

For CC(C(=O)NC1CCCC1)N1CCN(S(=O)(=O)c2ccc(C(C)(C)C)cc2)CC1 (centres undefined), which outcome is on record?
The outcome was “inactive”.

With O=C(CCSc1nnc(-c2ccco2)o1)N1CCOCC1 as the molecule, how does the outcome read?
The outcome was “inactive”.

With CCc1ccc(-c2cc(C(=O)Nc3ccc(S(=O)(=O)NC(C)=O)cc3)c3ccccc3n2)cc1 as the molecule, how does the outcome read?
Its outcome is “inactive”.

Which outcome does the source give for CC(=O)c1ccc(NC(=O)C2CCCN2S(=O)(=O)c2cccc3cccnc23)cc1 (centres undefined) here?
Its outcome is “inactive”.

Which outcome does the source give for CN(c1ccccc1)S(=O)(=O)c1cccc(NC(=O)CN2C(=O)NC3(CCCC3)C2=O)c1 here?
The outcome was “inactive”.

For CC1(C)C2CCC1(C)C(NC(=O)/C=C/c1ccccc1)C2 (centres undefined), which outcome is on record?
The outcome was “inactive”.

Which outcome does the source give for COc1ccccc1NC(=S)NC(=O)C(C)C here?
Its outcome is “inactive”.

With COc1ccc(Nc2nc3ccccc3nc2-n2nc(C)cc2C)cc1 as the molecule, how does the outcome read?
The outcome was “inactive”.

With COc1cc(NC(=O)C2CCCCC2)c(OC)cc1NC(=O)c1ccco1 as the molecule, how does the outcome read?
The outcome was “inactive”.

Which outcome does the source give for Cc1ccc(-c2cc(C(F)F)n3ncc(C(=O)Nc4ccc(S(=O)(=O)Nc5ccccc5C)cc4)c3n2)cc1 here?
The outcome was “inactive”.

For Oc1c(Cl)cc(Cl)cc1C1Nc2ccccc2-n2cccc21 (centres undefined), which outcome is on record?
The outcome was “inactive”.

Which outcome does the source give for O=C(Nc1ccc2c(c1)OCCO2)C1CCCN(S(=O)(=O)c2cccnc2)C1 (centres undefined) here?
The outcome was “inactive”.

For O=C(c1cccnc1)C1CCCN(Cc2nc(Cc3ccccc3)no2)C1 (centres undefined), which outcome is on record?
The outcome was “inactive”.

Which outcome does the source give for CN1CCN(c2ccc(S(=O)(=O)N3CCCCC3)cc2NC(=O)c2cccc([N+](=O)[O-])c2)CC1 here?
The outcome was “inactive”.

For COc1c2ccoc2nc2c(OC)c(OC[C@@H](O)C(C)(C)O)ccc12, which outcome is on record?
The outcome was “inactive”.

With Cc1ccnc(SCC(=O)c2cccs2)n1 as the molecule, how does the outcome read?
The outcome was “inactive”.

Which outcome does the source give for CC(=O)c1cc(CN2CCN(C3CCCCC3)C(CCO)C2)cs1 (centres undefined) here?
Its outcome is “inactive”.

Which outcome does the source give for O=C1/C(=C/c2cccnc2)Oc2cc(OS(=O)(=O)c3ccccc3)ccc21 here?
Its outcome is “inactive”.

With COc1cccc(NC(=O)c2cccc(C(=O)Nc3cccc(OC)c3)n2)c1 as the molecule, how does the outcome read?
The outcome was “inactive”.

For Cc1ccc(S(=O)(=O)NC(C)(C)CSc2nnc(Nc3ccccc3)s2)cc1, which outcome is on record?
The outcome was “inactive”.

Which outcome does the source give for CN1CCC(=NNC(=O)C(=O)Nc2cccc(Br)c2)CC1 here?
The outcome was “inactive”.

Which outcome does the source give for Cc1ccc(C)c(NC(=O)CN(C)C(=O)c2cccc(S(=O)(=O)N(C)C)c2)c1 here?
Its outcome is “inactive”.

For Cc1ncc(CN2CCN(CCC(C)C)C(CCO)C2)s1 (centres undefined), which outcome is on record?
Its outcome is “inactive”.

With COc1ccc(C(=O)NC2(C(F)(F)F)C(=O)Nc3c2c(=O)[nH]c(=O)n3CCc2ccc(OC)c(OC)c2)cc1 (centres undefined) as the molecule, how does the outcome read?
The outcome was “inactive”.
